Data: PubChem BioAssay (Tox21)
Several values for one entry are separate records, joined by “and”; a condition that tells them apart may be missing. Equal entries are not always repeated. Results filed as inconclusive are left out. Activity calls are given as the source filed them. Unless noted, calls follow the shape of the dose curve; as a rule, active = well fitted curve in the direction sought with a large enough effect in the repeat runs; inconclusive = weak or mixed curves; inactive = no such curve, though single readings can be large; an effect the other way counts as inactive or inconclusive.

Columns and labels:
[1] = qHTS assay to identify aromatase inhibitors - cell viability counter screen (AID 743084); conditions: MCF-7 aro ERE viability, CellTiter-Fluor, 24 h; series mostly up to 70.3 µM;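 also: cells stimulated with testosterone during compound exposure; nearly all actives have a fitted effect of over 55% in size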
[2] = qHTS assay to identify small molecule that activate the aryl hydrocarbon receptor (AhR) signaling pathway - cell viability counter screen (AID 743086); conditions: HepG2-AhR-luc viability, CellTiter-Fluor, 24 h; series mostly up to 70.3 µM;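 also: HepG2 liver cells carrying the AhR DRE luciferase reporter; nearly all actives have a fitted effect of over 45% in size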
Method in brief: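 Cytotoxicity counter screen: CellTiter-Fluor signal (30 min, 37 C) in 4000 HepG2 cells/well carrying the DRE-luciferase reporter, following 24 h compound exposure at 37 C.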

[3] = biological target: Peroxisome proliferator-activated receptor gamma (Homo sapiens) (UniProt P37231); assay: qHTS assay to identify small molecule agonists of the peroxisome proliferator-activated receptor gamma (PPARg) signaling pathway (AID 743094; active = well fitted activation curve with a large enough effect in the signal ratio in the repeat runs, not every such curve was filed as active; the % refers to the signal ratio); conditions: HEK293H PPARg-UAS-bla, beta-lactamase FRET ratio, 17 h; series mostly up to 57 µM
Method in brief: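 Cell-based bla reporter, HEK293H background, PPARg-driven UAS. Pre-incubation 5 h, 37C, 5% CO2. Compound 17 h, 37C. Substrate 1 h RT; fluorescence.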

[4] = qHTS assay to identify small molecule antagonists of the peroxisome proliferator-activated receptor gamma (PPARg) signaling pathway - cell viability counter screen (AID 743194); conditions: PPARg-bla HEK293H viability, CellTiter-Glo luminescence, 17 h, co-treated with 50 nM rosiglitazone; series mostly up to 62.6 µM; also: nearly all actives have a fitted effect of over 55% in size
Method in brief: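 Viability was measured as CellTiter-Glo luminescence in GeneBLAzer PPARg UAS-bla HEK293H cells. These cells had been exposed 17 h at 37 C to compounds together with rosiglitazone at 50 nM final, with the beta-lactamase readout taken in the same wells.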

[5] = qHTS assay for small molecule agonists of the antioxidant response element (ARE) signaling pathway (AID 743202; active = well fitted activation curve with a large enough effect in the signal ratio in the repeat runs, not every such curve was filed as active; the % refers to the signal ratio; also: potency is read from the fitted curve at half-maximal effect); conditions: HepG2 ARE-bla reporter, beta-lactamase FRET, 16 h; series mostly up to 73.3 µM
Method in brief: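 Beta-lactamase reporter activity, read as fluorescence intensity, reflects ARE/Nrf2 pathway induction in HepG2 cells after 16 h compound exposure at 37 C; substrate loading was 2 h at room temperature.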

[6] = qHTS assay for small molecule agonists of the antioxidant response element (ARE) signaling pathway - cell viability counter screen (AID 743203; calls by dose curve; also: nearly all actives have a fitted effect of over 55% in size); conditions: ARE-bla HepG2 viability, CellTiter-Glo luminescence, 16 h; series mostly up to 73.3 µM
Method in brief: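 Measured in the same wells as the beta-lactamase ARE reporter, this read-out is CellTiter-Glo luminescence from HepG2 ARE-bla cells given compounds for 16 hrs.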

[7] = qHTS assay for small molecule activators of the heat shock response signaling pathway (AID 743210; active = well fitted activation curve with a large enough effect in the signal ratio in the repeat runs, with a control signal flat, not every such curve was filed as active; the % refers to the signal ratio;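 also: HeLa cells with beta-lactamase reporter driven by heat shock elements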); conditions: HeLa HSE-bla reporter, beta-lactamase ratio, 5 h; series mostly up to 62.6 µM
Method in brief: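 Fluorescence from a cleaved B/G FRET substrate (2.5 h, room temp) reports HSE-driven beta-lactamase in HeLa cells treated 5 h at 37 C with DMSO-dissolved compounds.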

[8] = qHTS assay to identify small molecule agonists of the peroxisome proliferator-activated receptor delta (PPARd) signaling pathway - cell viability counter screen (AID 743211); conditions: PPARd-bla HEK293H viability, CellTiter-Glo luminescence, 17 h; series mostly up to 62.6 µM; also: nearly all actives have a fitted effect of over 55% in size
Method in brief: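 Following 5 h plating at 37 C and 5% CO2, PPARd UAS-bla HEK293H cells took up test compounds for 17 h. Viability was quantified by luminescence 30 min after CellTiter-Glo addition at room temperature.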

[9] = biological target: Peroxisome proliferator-activated receptor delta (Homo sapiens) (UniProt Q03181); assay: qHTS assay to identify small molecule agonists of the peroxisome proliferator-activated receptor delta (PPARd) signaling pathway (AID 743212; calls by dose curve;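 also: HEK293H cells with PPARd UAS beta-lactamase reporter GeneBLAzer system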); conditions: HEK293H PPARd-UAS-bla, beta-lactamase FRET ratio, 17 h; series mostly up to 62.6 µM
Method in brief: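 Steps: seed PPARd-bla HEK293H cells; incubate 5 h, 37 C, 5% CO2; add compounds in DMSO; incubate, 37 C; add LiveBLAzer B/G FRET substrate; hold 2 h at room temperature; measure fluorescence.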

[10] = qHTS assay to identify small molecule antagonists of the peroxisome proliferator-activated receptor delta (PPARd) signaling pathway - cell viability counter screen (AID 743213); conditions: PPARd-bla HEK293H viability, CellTiter-Glo luminescence, 17 h; series mostly up to 62 µM; also: nearly all actives have a fitted effect of over 50% in size
Method in brief: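 Viability counter-screen, qHTS format: PPARd-bla HEK293H, L165041 300 nM final, 17 h compound exposure at 37 C, CellTiter-Glo luminescence after 30 min RT.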

[11] = biological target: Bile acid receptor (Homo sapiens) (UniProt Q96RI1); assay: qHTS assay to identify small molecule antagonists of the farnesoid-X-receptor (FXR) signaling pathway (AID 743217; active = well fitted inhibition curve with a large enough effect in the signal ratio in the repeat runs, not every such curve was filed as active; the % refers to the signal ratio); conditions: HEK293T FXR-UAS-bla, beta-lactamase ratio, CDCA-stimulated, 16 h; series mostly up to 62.6 µM
Method in brief: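 FRET fluorescence after 2 h room-temperature LiveBLAzer loading gives the readout. Prior step: FXR-bla HEK 293T cells, seeded and incubated 5 h, received test compounds plus 50 uM final CDCA for 16 h at 37 °C.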

[12] = qHTS assay to identify small molecule agonists of the farnesoid-X-receptor (FXR) signaling pathway - cell viability counter screen (AID 743218); conditions: FXR-bla HEK293T viability, CellTiter-Glo luminescence, 16 h; series mostly up to 62.6 µM; also: nearly all actives have a fitted effect of over 45% in size
Method in brief: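 Readout: CellTiter-Glo luminescence, 30 min RT, multiplexed after the FXR-bla FRET reading. HEK 293T FXR-UAS-bla cells received compound 5 h post-plating and were incubated 16 h at 37 C.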

[13] = biological target: Bile acid receptor (Homo sapiens) (UniProt Q96RI1); assay: qHTS assay to identify small molecule agonists of the farnesoid-X-receptor (FXR) signaling pathway (AID 743220; active = well fitted activation curve with a large enough effect in the signal ratio in the repeat runs, not every such curve was filed as active; the % refers to the signal ratio); conditions: HEK293T FXR-UAS-bla, beta-lactamase FRET ratio, 16 h; series mostly up to 62.6 µM
Method in brief: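 FXR-UAS-bla HEK 293T cells carrying a UAS-driven beta-lactamase reporter were plated for 5 h at 37C/5% CO2, then exposed to DMSO-dissolved Tox21 10K compounds for 16 h at 37C. A LiveBLAzer B/G FRET substrate was loaded for 2 h at room temperature before fluorescence reading.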

[14] = qHTS assay to identify small molecule antagonists of the farnesoid-X-receptor (FXR) signaling pathway - cell viability counter screen (AID 743221; active = well fitted cell-killing curve with a large enough effect in the repeat runs, not every such curve was filed as active; also: nearly all actives have a fitted effect of over 50% in size); conditions: FXR-bla HEK293T viability, CellTiter-Glo luminescence, 16 h; series mostly up to 62.6 µM
Method in brief: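 Compound effects on cell number were measured as CellTiter-Glo luminescence in HEK 293T cells expressing FXR-UAS-bla, after 16 h at 37 C with 50 uM CDCA (final).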

[15] = biological target: Aryl hydrocarbon receptor (Homo sapiens) (UniProt P35869); assay: qHTS assay to identify small molecule that activate the aryl hydrocarbon receptor (AhR) signaling pathway (AID 743085); conditions: HepG2 AhR-luc (HG2L7.5c1), luciferase, 24 h; series mostly up to 70.3 µM; also: nearly all actives have a fitted effect of over 15% in size; also: potency is read from the fitted curve at half-maximal effect;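 as to activation: HG2L7.5c1 human HepG2 liver cells with stably integrated DRE-driven firefly reporter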
Method in brief: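 Measured in HG2L7.5c1 cells: CellTiter-Fluor signal (30 min incubation, 37C) for viability, then luciferase luminescence (30 min, room temperature). Compound contact time was 24 h at 37C, following a 5 h pre-incubation.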

[16] = biological target: Peroxisome proliferator-activated receptor gamma (Homo sapiens) (UniProt P37231); assay: qHTS assay to identify small molecule antagonists of the peroxisome proliferator-activated receptor gamma (PPARg) signaling pathway (AID 743191; calls by dose curve; also: nearly all actives have a fitted effect of over 30% in size); conditions: HEK293H PPARg-UAS-bla, beta-lactamase ratio, antagonist, 17 h; series mostly up to 62.6 µM
Method in brief: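 Beta-lactamase reporter under UAS control in HEK293H PPARg-bla cells; compound treatment 17 h at 37C. Read-out: fluorescence intensity after 1 h room-temperature incubation with LiveBLAzer B/G FRET substrate.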

[17] = biological target: Vitamin D3 receptor (Homo sapiens) (UniProt P11473); assay: qHTS assay to identify small molecule antagonists of the vitamin D receptor (VDR) signaling pathway (AID 743223; active = well fitted inhibition curve with a large enough effect in the signal ratio in the repeat runs, not every such curve was filed as active; the % refers to the signal ratio); conditions: VDR-UAS-bla HEK293T, beta-lactamase FRET ratio, 16 h; series mostly up to 61 µM
Method in brief: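 Beta-lactamase activity in VDR-bla cells is measured by FRET substrate fluorescence (2 h, room temperature) after cells spend 16 h at 37C with test compound and 3 nM final 1alpha,25-dihydroxyvitamin D3.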

[18] = biological target: Vitamin D3 receptor (Homo sapiens) (UniProt P11473); assay: qHTS assay to identify small molecule agonists of the vitamin D receptor (VDR) signaling pathway (AID 743222; calls by dose curve); conditions: HEK293T VDR-UAS-bla, beta-lactamase FRET ratio, 16 h; series mostly up to 63.5 µM
Method in brief: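 Following 4 h attachment at 37C, VDR-bla cells (2,000 per well) received DMSO-dissolved compounds or controls. After 16 h incubation, LiveBLAzer B/G FRET substrate was added and fluorescence read 2 h later at room temperature.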

[19] = qHTS assay for small molecule activators of the heat shock response signaling pathway - cell viability counter screen (AID 743209); conditions: HSE-bla HeLa viability, CellTiter-Glo luminescence, 5 h; series mostly up to 62.6 µM; also: nearly all actives have a fitted effect of over 50% in size
Method in brief: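 Same-well multiplex: after 2.5 h room-temperature incubation with LiveBLAzer B/G substrate and fluorescence reading, CellTiter-Glo reagent was added to HSE-bla HeLa cells that had received compound for 5 h at 37 C; luminescence read after 30 min.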

[20] = biological target: Peroxisome proliferator-activated receptor delta (Homo sapiens) (UniProt Q03181); assay: qHTS assay to identify small molecule antagonists of the peroxisome proliferator-activated receptor delta (PPARd) signaling pathway (AID 743215; active = well fitted inhibition curve with a large enough effect in the signal ratio in the repeat runs, not every such curve was filed as active; the % refers to the signal ratio;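 also: cells stimulated with agonist L165041 at 300 nM final during compound exposure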); conditions: HEK293H PPARd-UAS-bla, beta-lactamase FRET ratio, antagonist, 17 h; series mostly up to 62 µM
Method in brief: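 Fluorescence from cleaved LiveBLAzer B/G FRET substrate (2 h, room temperature) reports PPARd-driven beta-lactamase in HEK293H UAS-bla cells. Cells had been treated 17 h at 37 C with compound plus 300 nM final L165041.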

Measured: Potency

Sequence of Bile acid receptor (Homo sapiens) (Q96RI1 whole entry, looked up): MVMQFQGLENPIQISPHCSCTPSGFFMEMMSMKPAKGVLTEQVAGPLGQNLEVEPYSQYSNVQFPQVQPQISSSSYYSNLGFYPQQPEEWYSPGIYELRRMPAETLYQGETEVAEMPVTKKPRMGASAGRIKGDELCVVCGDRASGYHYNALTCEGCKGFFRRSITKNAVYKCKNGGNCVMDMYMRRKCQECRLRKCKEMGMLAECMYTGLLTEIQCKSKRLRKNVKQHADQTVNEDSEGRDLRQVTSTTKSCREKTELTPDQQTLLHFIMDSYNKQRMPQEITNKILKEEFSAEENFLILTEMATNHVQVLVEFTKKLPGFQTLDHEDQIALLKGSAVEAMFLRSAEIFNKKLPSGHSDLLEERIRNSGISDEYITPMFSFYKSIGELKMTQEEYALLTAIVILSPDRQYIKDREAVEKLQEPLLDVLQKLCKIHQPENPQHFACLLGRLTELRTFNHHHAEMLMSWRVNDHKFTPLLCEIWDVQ
Sequence of Vitamin D3 receptor (Homo sapiens) (P11473 whole entry, looked up): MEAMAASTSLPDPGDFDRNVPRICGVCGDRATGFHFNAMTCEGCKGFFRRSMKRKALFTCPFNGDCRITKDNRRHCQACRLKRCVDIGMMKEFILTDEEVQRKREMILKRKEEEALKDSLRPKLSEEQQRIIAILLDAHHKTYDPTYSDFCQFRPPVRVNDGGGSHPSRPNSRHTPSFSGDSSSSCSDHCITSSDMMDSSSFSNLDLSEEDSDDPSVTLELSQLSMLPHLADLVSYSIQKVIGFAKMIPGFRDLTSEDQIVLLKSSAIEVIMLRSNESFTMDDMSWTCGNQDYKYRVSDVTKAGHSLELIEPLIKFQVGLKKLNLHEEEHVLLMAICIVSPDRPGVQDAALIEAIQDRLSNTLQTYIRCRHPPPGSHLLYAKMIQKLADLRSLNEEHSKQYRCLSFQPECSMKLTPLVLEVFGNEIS
Sequence of Peroxisome proliferator-activated receptor gamma (Homo sapiens) (P37231 whole entry, looked up): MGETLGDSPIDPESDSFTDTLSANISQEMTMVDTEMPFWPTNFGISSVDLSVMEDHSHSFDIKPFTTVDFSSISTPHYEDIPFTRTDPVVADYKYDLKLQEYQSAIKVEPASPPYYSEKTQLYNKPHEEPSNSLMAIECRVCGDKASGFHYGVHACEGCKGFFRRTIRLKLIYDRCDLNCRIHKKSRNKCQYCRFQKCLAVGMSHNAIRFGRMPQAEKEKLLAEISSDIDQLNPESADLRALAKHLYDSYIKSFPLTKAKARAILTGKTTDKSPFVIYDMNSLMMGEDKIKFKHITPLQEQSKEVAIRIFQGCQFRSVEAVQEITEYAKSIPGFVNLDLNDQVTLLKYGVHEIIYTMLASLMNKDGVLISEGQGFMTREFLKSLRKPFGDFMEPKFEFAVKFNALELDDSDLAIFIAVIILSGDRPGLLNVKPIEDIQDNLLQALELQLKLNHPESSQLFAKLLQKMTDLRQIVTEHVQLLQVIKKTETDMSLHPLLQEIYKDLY
Sequence of Peroxisome proliferator-activated receptor delta (Homo sapiens) (Q03181 whole entry, looked up): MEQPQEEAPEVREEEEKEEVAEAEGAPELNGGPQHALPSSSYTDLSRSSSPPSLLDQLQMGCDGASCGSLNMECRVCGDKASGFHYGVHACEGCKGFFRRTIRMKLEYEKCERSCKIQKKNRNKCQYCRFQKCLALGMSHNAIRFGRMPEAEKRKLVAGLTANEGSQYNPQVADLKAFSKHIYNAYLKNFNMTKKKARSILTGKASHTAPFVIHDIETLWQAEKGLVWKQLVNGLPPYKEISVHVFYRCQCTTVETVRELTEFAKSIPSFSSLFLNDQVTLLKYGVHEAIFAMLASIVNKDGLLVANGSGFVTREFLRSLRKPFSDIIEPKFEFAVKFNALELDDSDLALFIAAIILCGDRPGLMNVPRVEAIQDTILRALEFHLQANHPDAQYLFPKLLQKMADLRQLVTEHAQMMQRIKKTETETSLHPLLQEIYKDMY
Sequence of Aryl hydrocarbon receptor (Homo sapiens) (P35869 whole entry, looked up): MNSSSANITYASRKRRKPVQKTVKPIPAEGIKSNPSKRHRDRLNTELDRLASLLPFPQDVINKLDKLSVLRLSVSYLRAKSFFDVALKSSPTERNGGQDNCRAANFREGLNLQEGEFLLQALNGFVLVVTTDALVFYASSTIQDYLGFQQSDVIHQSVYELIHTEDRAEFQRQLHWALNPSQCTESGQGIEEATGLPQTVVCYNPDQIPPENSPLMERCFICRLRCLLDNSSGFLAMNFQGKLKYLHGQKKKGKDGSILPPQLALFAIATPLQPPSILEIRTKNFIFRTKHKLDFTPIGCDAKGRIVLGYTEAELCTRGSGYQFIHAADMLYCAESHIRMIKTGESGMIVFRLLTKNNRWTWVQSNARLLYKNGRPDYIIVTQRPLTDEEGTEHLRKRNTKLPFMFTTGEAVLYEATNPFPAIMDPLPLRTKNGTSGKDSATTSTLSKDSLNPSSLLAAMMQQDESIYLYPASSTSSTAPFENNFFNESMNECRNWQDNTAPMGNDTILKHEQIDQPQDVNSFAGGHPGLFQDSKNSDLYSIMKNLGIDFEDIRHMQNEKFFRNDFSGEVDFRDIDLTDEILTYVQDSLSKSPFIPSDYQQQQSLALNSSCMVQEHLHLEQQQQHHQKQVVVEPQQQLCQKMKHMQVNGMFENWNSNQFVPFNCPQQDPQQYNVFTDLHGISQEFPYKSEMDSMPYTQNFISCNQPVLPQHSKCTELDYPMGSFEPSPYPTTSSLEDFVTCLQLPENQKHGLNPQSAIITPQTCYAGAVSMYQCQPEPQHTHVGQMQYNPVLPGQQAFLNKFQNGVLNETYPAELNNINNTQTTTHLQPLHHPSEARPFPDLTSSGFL

O=C(CC(C(=O)OC1CCCCC1)S(=O)(=O)O)OC1CCCCC1 (configuration not stated)
not listed: [15] | [16] | [17] | [18] | [19] | [20]
inactive: all other assays above

O=C(O)[C@H](O)[C@@H](O)[C@H](O)[C@H](O)CO
not listed: [2] | [4] | [11] | [13] | [18] | [19] | [20]
inactive: all other assays above

CC1=CCC2CC1C2(C)C (configuration not stated)
inactive: [1] | [3] | [5] | [6] | [7] | [8] | [9] | [10] | [12] | [14] | [18]

CC(C)(C)[C@@H](O)[C@@H](Cc1ccc(Cl)cc1)n1cncn1
not listed: [2] | [4] | [15] | [19] | [20]
inactive: all other assays above

FC(F)(F)c1ccc(Cl)c(Cl)c1
not listed: [2] | [4] | [11] | [13] | [17] | [18]
inactive: all other assays above

NNc1nncc2ccccc12
inactive: [2] | [6] | [19] | [7] | [8] | [10] | [12] | [14] | [18] | [17]
active: [15] 9.69 µM

OCCOCCN1CCN(C2=Nc3ccccc3Sc3ccccc32)CC1
not listed: [1] | [3] | [5] | [9] | [10] | [16] | [20]
inactive: all other assays above

CC(c1cc2ccccc2s1)N(O)C(N)=O (configuration not stated)
not listed: [3] | [11] | [13] | [15] | [16] | [19]
inactive: all other assays above

Oc1cccc2ccccc12
active: [5] 31.4 µM and 30.6 µM
not listed: [1] | [3] | [9] | [15] | [16] | [18] | [19] | [20]
inactive: all other assays above

CCCCC(CC)COC(=O)CS (configuration not stated)
inactive: [5] | [6] | [19] | [7] | [8] | [10] | [12] | [14] | [18] | [17]
